In all, about 360,000 compounds went through this assay and about 830 (0.23%) were called active. The sample as a whole holds a higher share of actives than the screen did. A number with no mark means an inactive call.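 The calls were made as follows: active = mean luciferase reporter signal, scaled so untreated is 0 and the glycosylation-blocking control 100, at or above a set limit in every replicate; inconclusive = mean reaches the limit but not every replicate does; inactive = mean below the limit.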
assay: increase of ERlucT glycosylation luciferase signal, primary screen, N-linked glycosylation inhibitor project, D54 ERlucT cells, luminescence, set 2 (AID 588692); settings: 24 h, at 12.5 µM, active compounds read high, percent of 100 nM tunicamycin response;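 also: luciferase carries N-glycosylation sites so blocking glycosylation raises the light; 0% = median of neutral control wells and 100% = median of 100 nM tunicamycin wells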

| SMILES | reporter increase |
| --- | --- |
| O=C(c1ccccc1)C(Cn1cncn1)C(Sc1ccccc1)c1ccccc1 (configuration not stated) | -3.83% |
| Cc1cccc(C(=O)NCc2nnc(SC(C)C(=O)Nc3nnc(C)s3)n2C)c1 (configuration not stated) | -0.286% |
| COc1cc(CCN=Cc2ccccc2O)c([N+](=O)[O-])cc1OC | 2.9% |
| Cc1cc(C)c2nc(SCC(=O)N(C)C3CCS(=O)(=O)C3)cc(C)c2c1 (configuration not stated) | -2.35% |
| Cn1c(=O)n(C)c2cc(S(=O)(=O)Nc3ccc(F)cc3)ccc21 | 2.56% |
| O=C1CN(C(=O)COC(=O)C2CC(=O)N(Cc3ccco3)C2)c2ccccc2N1 (configuration not stated) | 1.95% |
| CN(NC(=O)C1CC(=O)N(c2ccccc2)C1)C1=NS(=O)(=O)c2ccccc21 (configuration not stated) | 1.73% |
| CN(C)S(=O)(=O)c1ccc(N2CCCC2)c(C(=O)NCc2ccccc2)c1 | -1.02% |
| Cn1c(=O)n(C)c2cc(C(=O)Nc3ccc4c(c3)OCO4)ccc21 | 70.1% (active) |
| CC/C(=N/Nc1ccccc1)c1cnnc(SC)n1 | 0.994% |
| Cc1ccc(S(=O)(=O)N2CCOCC2)cc1NC(=O)c1ccncc1 | 0.492% |
| O=C(N/N=C/C=C/c1ccccc1)C1CC1(c1ccccc1)c1ccccc1 (configuration not stated) | -0.496% |
| Cc1ccc(Nc2nc(CSc3nnc(-c4ccncc4)n3-c3ccccc3C)cs2)cc1 | -2.15% |
| COc1ccc(C)cc1NC(=O)CSc1cccc[n+]1[O-] | 1.45% |
| COc1ccc(-c2ccc(CN3C(CC(C)C)C(=O)N(Cc4cn(CC5CCCCC5)nn4)CCS3(=O)=O)cc2)cn1 (configuration not stated) | 4.1% |
| C=CCn1c(SCc2c(C)noc2C)nc2sc3c(c2c1=O)CCC(C)C3 (configuration not stated) | 27.8% (active) |
| CC1CCN(c2ccc(C(=O)NCc3ccc4c(c3)OCO4)cc2[N+](=O)[O-])CC1 | -1.89% |
| Cc1cc(C(=O)NC2CC(C)(C)Cc3c2cnn3-c2ccccc2)n[nH]1 (configuration not stated) | -9.34% |
| Cc1ccc2nc(-c3ccncc3)cc(C(=O)Nc3ccncc3)c2c1 | 29.9% (active) |
| CC(C)OCCCNC(=S)N1CCC(C(=O)c2ccc3c(c2)OCCO3)CC1 | -1.26% |
| COc1cc(OC)cc(C(=O)NCCCn2ccnc2)c1 | -1.14% |
| COc1cccc(CNC(=O)Cn2c(=O)oc3cc(S(=O)(=O)N4CCCCC4)ccc32)c1 | -0.785% |
| CN1CCN(Cc2nc3c(c(=O)n(C)c(=O)n3C)n2Cc2cccc3ccccc23)CC1 | -0.438% |
| COc1ccc(N2CCN(S(=O)(=O)c3cc4c5c(c3)C(C)C(=O)N5CCC4)CC2)cc1 (configuration not stated) | -1.71% |
| Cc1ccc(OCC(=O)Nc2ccc(NC(=O)c3cccs3)cc2)c(C)c1 | 79.9% (active) |
| O=C(NCC1CCCO1)C(C(=O)c1ccccc1)n1cc(Cl)ccc1=O (configuration not stated) | 1.12% |

| SMILES | reporter increase |
| --- | --- |
| O=C(/C=C/c1ccc(Cl)cc1)N1CCN(c2ccccc2[N+](=O)[O-])CC1 | 0.213% |
| CC1CCCC(NC(=O)c2cc(-c3ccncc3)nc3ccccc23)C1C (configuration not stated) | 0.382% |
| CC(C)C[C@H](NC(=O)NCCc1ccc(Cl)cc1)C(=O)O | 0.0345% |
| C=CCN(CC=C)S(=O)(=O)c1ccc(C(=O)Nc2nc3c(s2)CCc2ccccc2-3)cc1 | 55.6% (active) |
| Cc1cc(S(=O)(=O)c2cc3ccc(O)c(C)c3oc2=O)ccc1F | 1.14% |
| Cc1cccc(C(=O)Nc2ccc(C(=O)/C=C/c3cccs3)cc2)c1 | -1.77% |
| C[C@@H]1CN([C@@H](C)CO)C(=O)c2cc(Br)cnc2O[C@@H]1CN(C)C(=O)C1CCCCC1 | -0.264% |
| CC[C@H](C)C(=O)N[C@H]1CCCN1C(=O)/C=C/c1ccccc1 | -0.751% |
| Cc1cccc(C)c1OCCN1CCOCC1 | -0.152% |
| Cc1ccc(C)c(NC(=O)C2Cc3ccccc3CN2C(=O)OCc2ccccc2)c1 (configuration not stated) | -1.83% |
| COC(=O)c1ccc(C(=O)NC2CC(C)(C)Cc3c2cnn3-c2ccc(F)cc2)nc1 (configuration not stated) | 26.7% (active) |
| CC(C)c1ccc(NC(=O)CCN2C(=O)c3ccc([N+](=O)[O-])cc3C2=O)cc1 | 1.26% |
| CN(C)c1ccc(/C=C/C(=O)c2ccc(C(C)(C)C)cc2)cc1[N+](=O)[O-] | 32.9% (active) |
| Cc1ccc2c(c1)NC(=O)[C@@]1(C)[C@@H](c3ccccc3)[C@H]3COc4ccc(Cl)cc4[C@@H]3N1C2=O | 19.6% |
| CC(=O)NCC(=O)N(Cc1ccco1)C1(C(=O)NC2CCCC2)CCCCC1 | -0.741% |
| O=C(Nc1ccc(N2CCCC2=O)cc1)c1cncc(Br)c1 | -9.16% |
| O=C(Cc1ccc([N+](=O)[O-])cc1)NCCc1ccc2c(c1)OCO2 | -0.789% |
| CN(C)C(=O)c1coc2nc3ccccc3nc12 | 0.129% |
| Cc1cc(C)c2c(=O)n3c(nc2c1)C(CC(C)C)NC(=O)c1cc2ccccc2cc1-3 (configuration not stated) | -7.33% |
| Cc1cccc(S(=O)(=O)N2CN(CC3CCCO3)c3nc4ccccc4nc32)c1 (configuration not stated) | 0.557% |
| CCN1C(=O)CS/C1=N\c1nccs1 | 0.352% |
| COc1ccccc1CNC(=O)CNC(=O)c1cn(-c2ccccc2OC)c(=O)c2ccccc12 | 1.89% |
| CC12CN(Cc3ccccc3)CC(C)(CN(Cc3ccccc3)C1)C2=NO | -0.263% |
| Cc1cccc(C)c1NC(=O)Nc1ccccc1-n1ccnc1 | 0.968% |
| C=CCn1c(SCC(=O)NCC2CCCO2)nc2sc(C)c(C)c2c1=O (configuration not stated) | -1.1% |
| O=C(NCCCn1ccnc1)c1cc(Br)c(Br)s1 | -1.37% |

Source: PubChem BioAssay AID588692 (Broad Institute, 2011)
